# Test results as given in PubChem BioAssay (NCATS).
# Records with an inconclusive call do not appear. The source made the active and inactive calls. Unless noted, calls follow the shape of the dose curve; as a rule, active = well fitted curve in the direction sought with a large enough effect; inconclusive = small, poorly fitted or top-dose-only effect, or another doubt; inactive = no such curve, though single readings can be large; an effect the other way counts as inactive or inconclusive.
# What was measured:
# [1] = target: Lysosomal acid glucosylceramidase (Homo sapiens) (UniProt P04062); experiment: Glucocerebrosidase-p2 (AID 348; in the data active = potency below about 10 µM; also: potency is read from the fitted curve at half-maximal effect); details: purified GBA, blue fluorogenic substrate, 40 min
# Lysosomal acid glucosylceramidase (Homo sapiens), sequence (P04062 whole entry, looked up): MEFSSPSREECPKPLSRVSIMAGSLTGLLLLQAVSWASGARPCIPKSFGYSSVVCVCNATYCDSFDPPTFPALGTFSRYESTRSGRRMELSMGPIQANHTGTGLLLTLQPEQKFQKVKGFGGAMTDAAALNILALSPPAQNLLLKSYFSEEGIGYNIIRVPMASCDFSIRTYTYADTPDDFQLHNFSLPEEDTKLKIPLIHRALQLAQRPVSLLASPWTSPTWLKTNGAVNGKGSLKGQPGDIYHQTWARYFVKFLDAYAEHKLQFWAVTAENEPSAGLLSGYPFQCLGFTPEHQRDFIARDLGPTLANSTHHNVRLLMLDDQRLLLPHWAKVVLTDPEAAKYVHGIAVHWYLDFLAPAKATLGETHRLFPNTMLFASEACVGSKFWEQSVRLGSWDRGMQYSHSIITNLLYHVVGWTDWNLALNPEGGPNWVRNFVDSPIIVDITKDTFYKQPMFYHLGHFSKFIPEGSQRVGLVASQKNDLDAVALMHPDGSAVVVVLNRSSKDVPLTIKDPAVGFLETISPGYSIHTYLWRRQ
# Method in brief: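 Compounds titrated from 0.6 nM upwards against 0.2 nM enzyme in pH 5.9 citric acid/KH2PO4, taurocholate, tween-20; blue fluorogenic substrate 80 uM, 40 min room temperature, stopped and read Ex 365/Em 440 for AC50.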
# [2] = AP1 Signaling Pathway (AID 357; active = well fitted curve in either direction with a large enough effect, not every such curve was filed as active;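 also: ME-180 reporter cells stimulated with EGF at its EC50 level; % is scaled to controls: 0 for no effect and ±100 for the full control effect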); details: ME-180 AP-1-bla reporter, EGF-induced, beta-lactamase ratio, 5 h; at 7.69 µM (top of the series) unless noted
# Method in brief: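 Titration-series screen for positive or negative modulators of EC50 EGF-induced signaling in ME-180 cells carrying an AP-1-driven beta-lactamase reporter. After 5 hours at 37 degrees Celsius, CCF4 460nm/530nm emission ratio gave %Activity; AC50 values derived.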
# [3] = NFAT Signaling Pathway (AID 444; active = well fitted curve in either direction with a large enough effect, not every such curve was filed as active;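 also: carbachol stimulus at about its EC50 of 1 µM final; % is scaled to controls: 0 for no effect and ±100 for the full control effect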); details: Jurkat NFAT-bla M1, carbachol, beta-lactamase ratio, 5 h; at 7.69 µM (top of the series) unless noted
# Method in brief: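 Jurkat cells carrying an NFAT-driven β-lactamase reporter and co-transfected muscarinic M1 receptor were treated with compound plus carbachol (1 uM final, an EC50 level) for 5 h at 37 °C. CCF4 loading followed for 1 h at RT; 460/530 nm ratio gave %activity.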
# [4] = Stat Signaling Pathway (AID 446; active = well fitted curve in either direction with a large enough effect, not every such curve was filed as active;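 also: ME-180 cervical cancer cells given 40 pM IL-6 alongside compound; SIE-controlled beta-lactamase reporter measured as 460/530 nm FRET emission ratio; % is scaled to controls: 0 for no effect and ±100 for the full control effect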); details: ME-180 SIE beta-lactamase reporter, IL-6 stimulated, 5 h; at 7.69 µM (top of the series) unless noted
# Method in brief: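 ME-180 SIE-bla cells; overnight plating; cpd + IL-6 40 pM, 5 h, 37 C; LiveBLAzer 2.5 h RT; 460/530 nm emission ratio. Normalized to 300 pM IL-6 and 125 nM JAK inhibitor controls.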
# [5] = target: Glucocorticoid receptor (Homo sapiens) (UniProt P04150); experiment: GR-GFP Redistribution (AID 450;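 active = compounds whose dose series gives a full or clear partial fitted curve of increased nuclear translocation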; also: potency is read from the fitted curve at half-maximal effect); details: U2OS GR-GFP nuclear translocation, laser cytometry, 2 h
# Glucocorticoid receptor (Homo sapiens), sequence (P04150 whole entry, looked up, the tested form may be a part): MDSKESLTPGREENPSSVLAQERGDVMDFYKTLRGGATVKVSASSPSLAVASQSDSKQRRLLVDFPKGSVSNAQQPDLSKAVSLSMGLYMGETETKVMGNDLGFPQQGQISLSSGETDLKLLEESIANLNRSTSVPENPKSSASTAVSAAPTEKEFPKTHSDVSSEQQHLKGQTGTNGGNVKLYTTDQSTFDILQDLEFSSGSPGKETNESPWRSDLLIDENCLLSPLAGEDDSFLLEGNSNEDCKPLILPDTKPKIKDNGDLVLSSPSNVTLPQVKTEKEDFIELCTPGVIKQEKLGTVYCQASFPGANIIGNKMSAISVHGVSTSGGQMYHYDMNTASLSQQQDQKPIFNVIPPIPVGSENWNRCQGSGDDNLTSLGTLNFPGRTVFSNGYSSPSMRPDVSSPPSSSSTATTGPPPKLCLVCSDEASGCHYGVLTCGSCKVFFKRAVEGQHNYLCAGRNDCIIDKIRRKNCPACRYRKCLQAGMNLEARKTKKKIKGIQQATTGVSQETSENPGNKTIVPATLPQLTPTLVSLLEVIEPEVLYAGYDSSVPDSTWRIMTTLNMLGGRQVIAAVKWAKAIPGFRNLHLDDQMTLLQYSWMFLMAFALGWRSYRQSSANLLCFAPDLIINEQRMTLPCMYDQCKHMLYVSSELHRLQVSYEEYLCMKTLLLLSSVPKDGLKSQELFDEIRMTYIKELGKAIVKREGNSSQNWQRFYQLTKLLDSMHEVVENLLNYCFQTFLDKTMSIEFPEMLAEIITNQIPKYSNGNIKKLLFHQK
# [6] = target: Glucocorticoid receptor (Homo sapiens) (UniProt P04150); experiment: GR-EFC Redistribution (AID 451; calls by dose curve; also: potency is read from the fitted curve at half-maximal effect); details: CHO-K1 GR-EFC translocation, beta-gal luminescence, 2 h
# Method in brief: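 CHO-K1 cells stably expressing nuclear-localized β-gal enzyme acceptor and GR fused C-terminally to the enzyme donor fragment; ligand-driven nuclear translocation restores β-gal by complementation. Compounds titrated up to 46 uM final, 2 h at 37 °C; luminescence read.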
# [7] = target: Mitogen-activated protein kinase 10 (Mus musculus) (UniProt Q61831); experiment: JNK3 AlphaScreen Assay (AID 530; active = well fitted curve in either direction with a large enough effect, not every such curve was filed as active;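 also: kinase came from lysate of stimulated human HepG2 cells; signal reports phosphorylation of biotinylated GST-cJun 1-79 at Ser73 with 10 µM ATP; % is scaled to controls: 0 for no effect and ±100 for the full control effect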); details: JNK3 lysate, c-Jun phosphorylation; series mostly up to 57.1 µM
# Method in brief: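 Inhibitors reduce antibody binding to phosphorylated biotin-cJun, lowering AlphaScreen luminescence. Lysates from HepG2 cells pre-activated by IL-1beta plus TNF-alpha supplied JNK3; compounds were titrated.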
# [8] = target: 3',5'-cyclic-AMP phosphodiesterase 4B (Homo sapiens) (UniProt Q07343); experiment: qHTS Assay for Inhibitors of PDE-IV (AID 607; active = well fitted activation curve with a large enough effect in the main read-out, with a control signal flat, not every such curve was filed as active; also: % of control where 0% means no effect); details: HEK293 ACTOne CNG channel cells, membrane potential fluorescence; series mostly up to 22.9 µM
# 3',5'-cyclic-AMP phosphodiesterase 4B (Homo sapiens), sequence (Q07343 whole entry, looked up): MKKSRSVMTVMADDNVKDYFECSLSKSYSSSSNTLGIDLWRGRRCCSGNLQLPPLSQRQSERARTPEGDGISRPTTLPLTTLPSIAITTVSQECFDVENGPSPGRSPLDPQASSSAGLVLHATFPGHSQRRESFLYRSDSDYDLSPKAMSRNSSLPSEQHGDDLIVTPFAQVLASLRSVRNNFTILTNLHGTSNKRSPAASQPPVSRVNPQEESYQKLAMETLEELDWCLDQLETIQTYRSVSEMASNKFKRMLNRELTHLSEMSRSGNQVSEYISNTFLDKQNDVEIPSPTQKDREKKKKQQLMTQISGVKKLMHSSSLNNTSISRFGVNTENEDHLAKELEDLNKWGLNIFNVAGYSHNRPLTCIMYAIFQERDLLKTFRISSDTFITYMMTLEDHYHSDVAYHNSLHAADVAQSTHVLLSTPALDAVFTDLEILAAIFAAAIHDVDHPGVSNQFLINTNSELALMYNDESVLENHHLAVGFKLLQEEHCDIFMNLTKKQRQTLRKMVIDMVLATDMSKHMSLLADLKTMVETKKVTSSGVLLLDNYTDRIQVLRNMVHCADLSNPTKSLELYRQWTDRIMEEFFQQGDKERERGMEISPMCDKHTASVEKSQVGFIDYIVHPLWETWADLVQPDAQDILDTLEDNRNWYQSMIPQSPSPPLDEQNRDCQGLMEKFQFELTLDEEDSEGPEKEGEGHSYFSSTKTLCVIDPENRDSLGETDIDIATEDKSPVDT
# Method in brief: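 ACTOne HEK293 cells carry a modified cAMP-gated CNG channel and express endogenous PDE4; plated 1000 cells/well, compounds up to 22.9 uM final. Membrane-potential dye fluorescence (ex 535/em 590) was read; parental cells received 10 uM forskolin + 100 uM RO 20-1724.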
# [9] = target: Dual specificity protein kinase CLK4 (Homo sapiens) (UniProt Q9HAZ1); experiment: qHTS Assay for Inhibitors of CDC-like Kinase 4 (Kinase-Glo Assay) (AID 1770); details: recombinant Clk4, Kinase-Glo ATP depletion luminescence; series mostly up to 66.7 µM; also: % is scaled to controls: 0 for no effect and ±100 for the full control effect; nearly all actives have a fitted effect of over 65% in size
# Dual specificity protein kinase CLK4 (Homo sapiens), sequence (Q9HAZ1 whole entry, looked up): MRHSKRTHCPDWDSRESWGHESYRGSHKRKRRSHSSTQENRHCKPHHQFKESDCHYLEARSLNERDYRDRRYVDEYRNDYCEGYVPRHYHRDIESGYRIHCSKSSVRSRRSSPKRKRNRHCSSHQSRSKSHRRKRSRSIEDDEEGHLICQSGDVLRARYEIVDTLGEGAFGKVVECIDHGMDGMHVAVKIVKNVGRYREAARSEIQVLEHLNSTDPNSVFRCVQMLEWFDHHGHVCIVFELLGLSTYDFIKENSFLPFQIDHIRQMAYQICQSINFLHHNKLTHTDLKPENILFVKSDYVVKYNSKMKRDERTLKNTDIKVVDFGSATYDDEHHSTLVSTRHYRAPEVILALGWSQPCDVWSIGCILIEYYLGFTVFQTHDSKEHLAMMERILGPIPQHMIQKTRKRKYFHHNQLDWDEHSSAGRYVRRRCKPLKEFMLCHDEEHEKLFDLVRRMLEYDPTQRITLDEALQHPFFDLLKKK
# Method in brief: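 Luminescent ATP-depletion read-out (Kinase-Glo) after 4.5 h room-temperature reaction of Clk4 (25 nM final) with RS peptide (100 uM) and ATP (1 uM), pH 7.5 Tris buffer with MgCl2 and DTT.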
# [10] = target: Dual specificity protein kinase CLK4 (Homo sapiens) (UniProt Q9HAZ1); experiment: qHTS Assay for Inhibitors of CDC-like Kinase 4 (ADP-Glo Assay) (AID 1771); details: recombinant CLK4, ADP-Glo luminescence; series mostly up to 80 µM; also: % is scaled to controls: 0 for no effect and ±100 for the full control effect; nearly all actives have a fitted effect of over 70% in size
# Method in brief: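 Luminescence from ADP-Glo reports ADP produced by 25 nM Clk4 acting on 100 uM RS repeat peptide with 1 uM ATP over 1 hr at room temperature; residual ATP is depleted before ADP is converted to ATP for detection.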
# [11] = target: Dual specificity protein kinase CLK4 (Homo sapiens) (UniProt Q9HAZ1); experiment: qHTS Assay for Inhibitors of CDC-like Kinase 4 (ADP-FP Assay) (AID 1795); details: Transcreener ADP fluorescence polarization; series mostly up to 50 µM;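 also: recombinant human CLK4 phosphorylating RS repeat peptide at 1 µM ATP; % is scaled to controls: 0 for no effect and ±100 for the full control effect; nearly all actives have a fitted effect of over 60% in size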
# Method in brief: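 Kinase activity was measured as ADP production using Transcreener orange tracer (4 nM) and ADP antibody (1 ug/mL) fluorescence polarization, with ADP calculated from a calibration curve. The 1 h reaction contained 6.25 nM Clk4, 1 uM ATP and 100 uM RS peptide at pH 7.5 with Mg2+.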
# [12] = target: Ubiquitin carboxyl-terminal hydrolase 1 (Homo sapiens) (UniProt O94782); experiment: Inhibitors of USP1/UAF1: Pilot qHTS (AID 504865); details: purified USP1/UAF1, Ub-rhodamine cleavage fluorescence; series mostly up to 54.9 µM;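 also: rhodamine fluorescence freed from ubiquitin-rhodamine substrate followed over time; top concentration of the series differs between compounds; % is scaled to controls: 0 for no effect and ±100 for the full control effect; nearly all actives have a fitted effect of over 35% in size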
# Ubiquitin carboxyl-terminal hydrolase 1 (Homo sapiens), sequence (O94782 whole entry, looked up): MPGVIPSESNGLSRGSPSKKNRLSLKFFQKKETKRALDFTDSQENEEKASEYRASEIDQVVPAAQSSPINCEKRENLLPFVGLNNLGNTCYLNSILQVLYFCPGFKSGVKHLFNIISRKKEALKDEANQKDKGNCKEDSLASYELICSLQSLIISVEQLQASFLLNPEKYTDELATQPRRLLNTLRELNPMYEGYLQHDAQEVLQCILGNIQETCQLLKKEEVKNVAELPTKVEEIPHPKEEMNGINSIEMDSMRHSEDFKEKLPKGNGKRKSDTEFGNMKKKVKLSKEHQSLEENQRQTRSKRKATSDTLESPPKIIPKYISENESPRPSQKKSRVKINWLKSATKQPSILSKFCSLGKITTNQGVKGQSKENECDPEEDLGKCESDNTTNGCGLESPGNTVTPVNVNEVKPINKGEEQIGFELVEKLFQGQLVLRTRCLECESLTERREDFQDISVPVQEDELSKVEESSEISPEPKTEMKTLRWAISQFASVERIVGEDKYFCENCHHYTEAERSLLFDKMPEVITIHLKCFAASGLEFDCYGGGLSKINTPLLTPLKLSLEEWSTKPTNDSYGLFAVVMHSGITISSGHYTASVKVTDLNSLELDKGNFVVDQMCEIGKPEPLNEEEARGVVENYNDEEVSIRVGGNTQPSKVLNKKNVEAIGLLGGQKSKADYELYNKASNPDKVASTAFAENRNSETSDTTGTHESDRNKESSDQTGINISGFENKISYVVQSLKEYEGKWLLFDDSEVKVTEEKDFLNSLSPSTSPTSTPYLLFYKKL
# Method in brief: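 Deubiquitinase activity followed as kinetic rhodamine fluorescence release from 150 nM Ub-Rho. 1 nM USP1/UAF1 with compound, after 15 min room-temperature preincubation, in HEPES pH 7.8 buffer containing TCEP, EDTA, BSA and Tween-20.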
# [13] = Counterscreen qHTS for small molecule stabilizers of the endoplasmic reticulum resident proteome: GLuc-NoTag assay (AID 1508627); details: Gaussia luciferase NoTag secretion counterscreen, luminescence, thapsigargin 100 nM for final 4 h; series mostly up to 76.4 µM;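 also: SH-SY5Y cells given compound then 100 nM thapsigargin to empty ER calcium; 0% = thapsigargin alone and -100% = DMSO vehicle control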
# Method in brief: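 SH-SY5Y cells stably expressing constitutively secreted GLuc (no SERCaMP tag) were pre-incubated 5 h, treated with compound for 19 h, then 100 nM thapsigargin for 4 h at 37C; medium GLuc read by coelenterazine luminescence.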
# [14] = Confirmatory qHTS for small molecule stabilizers of the endoplasmic reticulum resident proteome: Secreted ER Calcium Modulated Protein (SERCaMP) assay (AID 1508628); details: SERCaMP secreted luciferase ER calcium/proteostasis reporter; series mostly up to 76.3 µM; also: nearly all actives have a fitted effect of over 40% in size; also: potency is read from the fitted curve at half-maximal effect
# Method in brief: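 SH-SY5Y cells stably expressing GLuc-SERCaMP, treated 16 h with compound (primary 1.53, 7.67, 38.3 uM; confirmation 11 concentrations, up to 76.6 uM), then 100 nM thapsigargin for 4 h. Secreted Gaussia luciferase in medium read by coelenterazine luminescence.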
# [15] = Cell Viability qHTS for small molecule stabilizers of the endoplasmic reticulum resident proteome (AID 1508629); details: cell viability counter-screen, 100 nM thapsigargin for final 4 h
# [16] = target: Rap guanine nucleotide exchange factor 3 (Homo sapiens) (UniProt O95398); experiment: Confirmatory qHTS for agonist of cAMP-regulated guanine nucleotide exchange factor 3 (EPAC1) (AID 1645881); details: EPAC1 Rap1B BODIPY-GDP exchange fluorescence, 100% = cAMP control response; series mostly up to 154 µM;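 also: EPAC1 catalysed release of BODIPY-GDP from Rap1B seen as fluorescence loss; nearly all actives have a fitted effect of over 75% in size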
# [17] = target: Rap guanine nucleotide exchange factor 4 (Homo sapiens) (UniProt Q8WZA2); experiment: Confirmatory qHTS for agonist of cAMP-regulated guanine nucleotide exchange factor 4 (EPAC2) (AID 1645884); details: EPAC2 GEF activity, Rap1B-BODIPY-GDP fluorescence, percent relative to cAMP agonist control; series mostly up to 154 µM;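 also: nucleotide exchange releases bodipy-GDP from Rap1 and this lowers its fluorescence; % is scaled to controls: 0 for no effect and ±100 for the full control effect; nearly all actives have a fitted effect of over 65% in size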
# [18] = target: Cytochrome P450 1A2 (Homo sapiens) (UniProt P05177); experiment: p450-cyp1a2 (AID 410; calls by dose curve; also: potency is read from the fitted curve at half-maximal effect); details: recombinant CYP1A2, luciferin-ME demethylation, luminescence; series mostly up to 57 µM
# Cytochrome P450 1A2 (Homo sapiens), sequence (P05177 whole entry, looked up): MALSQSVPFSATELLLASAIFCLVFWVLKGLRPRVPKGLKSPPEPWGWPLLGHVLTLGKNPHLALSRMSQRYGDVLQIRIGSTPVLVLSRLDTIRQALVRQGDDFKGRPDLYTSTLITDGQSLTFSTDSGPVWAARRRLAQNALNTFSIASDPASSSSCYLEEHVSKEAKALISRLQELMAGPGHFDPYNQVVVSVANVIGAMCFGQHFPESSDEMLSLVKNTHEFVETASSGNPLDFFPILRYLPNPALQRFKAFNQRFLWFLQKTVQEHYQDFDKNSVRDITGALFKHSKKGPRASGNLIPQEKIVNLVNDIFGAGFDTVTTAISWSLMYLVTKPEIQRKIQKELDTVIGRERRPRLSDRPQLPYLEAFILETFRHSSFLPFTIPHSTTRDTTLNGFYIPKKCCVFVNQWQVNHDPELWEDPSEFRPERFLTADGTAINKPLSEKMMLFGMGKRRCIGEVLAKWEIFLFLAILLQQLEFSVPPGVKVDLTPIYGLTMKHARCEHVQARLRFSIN
# Method in brief: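 Luminescent readout of luciferin formed from Luciferin-ME by human CYP1A2; data normalized against complete inhibition by 57 uM furafylline. Enzyme 20nM, substrate 100uM at Km, 100mM KPO4 buffer, 60 min reaction at room temperature.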
# [19] = target: Cytochrome P450 2C19 (Homo sapiens) (UniProt P33261); experiment: qHTS Assay for Inhibitors and Substrates of Cytochrome P450 2C19 (AID 899); details: recombinant CYP2C19, luciferin-H EGE luminescence; series mostly up to 57.1 µM; also: % is scaled to controls: 0 for no effect and ±100 for the full control effect; nearly all actives have a fitted effect of over 60% in size
# Cytochrome P450 2C19 (Homo sapiens), sequence (P33261 whole entry, looked up): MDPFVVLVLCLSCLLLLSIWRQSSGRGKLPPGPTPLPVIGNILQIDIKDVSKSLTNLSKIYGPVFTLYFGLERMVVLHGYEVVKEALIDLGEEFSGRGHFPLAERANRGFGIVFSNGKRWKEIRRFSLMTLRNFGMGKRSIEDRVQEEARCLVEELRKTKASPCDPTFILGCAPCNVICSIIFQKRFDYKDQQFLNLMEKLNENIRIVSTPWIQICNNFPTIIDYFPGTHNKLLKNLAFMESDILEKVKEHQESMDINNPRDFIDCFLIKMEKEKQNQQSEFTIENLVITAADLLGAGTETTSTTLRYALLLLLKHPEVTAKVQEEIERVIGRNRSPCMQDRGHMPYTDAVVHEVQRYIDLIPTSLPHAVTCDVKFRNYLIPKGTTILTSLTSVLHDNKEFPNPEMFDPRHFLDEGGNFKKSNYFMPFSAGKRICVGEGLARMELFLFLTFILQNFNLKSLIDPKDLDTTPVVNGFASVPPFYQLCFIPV
# Method in brief: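 In 50mM KPO4, the reaction held 5nM enzyme and KM-level (10uM) Luciferin-H EGE; it ran 60 min at 37C after NADPH regeneration and a 10 min compound preincubation. Luminescence values were scaled to 57uM ketoconazole as complete inhibition.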
# [20] = qHTS Assay for Lipid Storage Modulators (AID 1519; calls by dose curve); details: Drosophila S3 cells, BODIPY lipid droplet/cell ratio, laser cytometry, cells loaded with oleic acid
# Method in brief: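 Cells seeded at 5,000 per well were treated with compounds over a concentration series and loaded with oleic acid (400 uM, as added). Lipid droplet fluorescence (488 nm excitation, 500-530 nm channel) was read by laser-scanning cytometry and normalized to 20 uM Triacsin C.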
compound,measurement,setting,value
Cc1nc2cnc(N3CCNCC3)nc2n(CCc2ccccc2)c1=O,Potency,[1],> 11.4 µM (inactive)
same,"activity change, negative = inhibition",[2],-1.97% (inactive)
same,"activity change, negative = inhibition",[3],-13.2% (inactive)
same,"activity, negative = inhibition",[4],-13.8% (inactive)
same,Potency,[5],> 9.22 µM (inactive)
same,Potency,[6],> 46 µM (inactive)
same,outcome,[7],inactive
same,Potency,[8],inactive
same,Potency,[9],inactive
same,Potency,[10],inactive
same,Potency,[11],inactive
same,Potency,[12],inactive
same,Potency,[13],inactive
same,Potency,[14],31.6 µM (active)
CN(C)c1nccc(N(Cc2ccccc2)Cc2ccccc2)c1C#N,Potency,[13],inactive
same,max response,[15],-2.77% (inactive)
COc1cccc(CN2CCN(C(=O)c3ccc(-c4ccccc4)cc3)CC2)c1OC,Potency,[13],inactive
same,max response,[15],10.7% (inactive)
Cc1ccccc1-c1nccc(Nc2ccc(F)cc2)n1,Potency,[1],> 11.4 µM (inactive)
same,"activity change, negative = inhibition",[2],-8.14% (inactive)
same,"activity change, negative = inhibition",[3],-3.97% (inactive)
same,"activity, negative = inhibition",[4],-11% (inactive)
same,Potency,[5],> 46 µM (inactive)
same,Potency,[6],> 46 µM (inactive)
same,outcome,[7],inactive
same,Potency,[9],inactive
same,Potency,[11],inactive
same,Potency,[13],inactive
same,Potency,[14],inactive
same,outcome,[16],inactive
same,outcome,[17],inactive
COc1ccc(-n2c(=O)cnc3cnc(N4CCNCC4)nc32)cc1,Potency,[1],> 11.4 µM (inactive)
same,"activity change, negative = inhibition",[2],-7.32% (inactive)
same,Potency,[18],12.6 µM (active)
same,"activity change, negative = inhibition",[3],0.78% (inactive)
same,"activity, negative = inhibition",[4],-6.65% (inactive)
same,Potency,[5],> 9.22 µM (inactive)
same,Potency,[6],> 46 µM (inactive)
same,outcome,[7],inactive
same,Potency,[8],inactive
same,Potency,[13],inactive
same,max response,[15],4.18% (inactive)
FC(F)(F)c1ccccc1-c1nc(NC2CCNCC2)c2ccccc2n1,Potency,[1],> 11.4 µM (inactive)
same,"activity change, negative = inhibition",[2],9.18% (inactive)
same,"activity change, negative = inhibition",[3],7.17% (inactive)
same,"activity, negative = inhibition",[4],1.97% (inactive)
same,Potency,[5],> 46 µM (inactive)
same,Potency,[6],> 46 µM (inactive)
same,outcome,[7],inactive
same,Potency,[8],inactive
same,Potency,[19],inactive
same,"activity change, negative = inhibition",[20]; at 57.5 µM (top of the series),1.75% (inactive)
same,max response,[20]; measured here: cell count channel max response,19.6%
same,max response,[20]; measured here: lipid channel max response,17.3%
same,Potency,[9],inactive
same,Potency,[10],inactive
same,Potency,[11],inactive
same,Potency,[12],inactive
same,Potency,[13],inactive
O=c1c(-c2ccc(Cl)cc2)nc2cnc(Oc3ccccc3)nc2n1C1CC1,Potency,[1],> 11.4 µM (inactive)
same,"activity change, negative = inhibition",[2],-21% (inactive)
same,"activity change, negative = inhibition",[3],-2.33% (inactive)
same,"activity, negative = inhibition",[4],-4.95% (inactive)
same,Potency,[5],> 9.22 µM (inactive)
same,Potency,[6],> 46 µM (inactive)
same,outcome,[7],inactive
same,Potency,[8],inactive
same,Potency,[13],inactive
same,Potency,[14],35.5 µM (active)
O=c1c(-c2cccs2)nc2cnc(N3CCNCC3)nc2n1CCc1ccccc1,Potency,[1],> 11.4 µM (inactive)
same,"activity change, negative = inhibition",[2],82.5% [activator] (active)
same,Potency,[5],> 9.22 µM (inactive)
same,Potency,[6],> 46 µM (inactive)
same,Potency,[8],inactive
same,Potency,[9],inactive
same,Potency,[11],inactive
same,Potency,[12],inactive
same,Potency,[13],inactive
same,Potency,[14],inactive
